Rows were chosen to be rich in hits. Some 21% of all compounds tested hit in one or more screens of this group.
TDP1 cell noCPT: qHTS for Inhibitors of human tyrosyl-DNA phosphodiesterase 1 (TDP1): qHTS in cells in absence of CPT; DT40 Tdp1-/- hTDP1 cells, no CPT, ATP luminescence, 48 h; Potency, µM (highest dose often 46.2 µM), for the others: at the highest dose activity change, negative = growth inhibition, hits mostly inhibitors; actives 15% (n = 420,000); AID 686978, 2013; note: potency is the fitted concentration of half-maximal effect; % is set by controls: 0 for no effect and ±100 for the full control effect; nearly all actives have a fitted effect of over 55% in size
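DT40 Tdp1-/-;hTDP1 cells, no CPT (DMSO vehicle only), 400 cells/well; compounds pin-transferred; ≥48 hr, 37 °C; CellTiter-Glo 30 min RT dark, luminescence read.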
D3 ag: qHTS of D3 Dopamine Receptor Agonist: qHTS; D3R DiscoveRx beta-arrestin cells, luminescence, 90 min; max activation, %; actives 0.58% (n = 410,000); AID 652048, 2013; in the data active = max activation above about 30%; note: 0% is about no effect
Target sequence (P35462 whole entry, looked up): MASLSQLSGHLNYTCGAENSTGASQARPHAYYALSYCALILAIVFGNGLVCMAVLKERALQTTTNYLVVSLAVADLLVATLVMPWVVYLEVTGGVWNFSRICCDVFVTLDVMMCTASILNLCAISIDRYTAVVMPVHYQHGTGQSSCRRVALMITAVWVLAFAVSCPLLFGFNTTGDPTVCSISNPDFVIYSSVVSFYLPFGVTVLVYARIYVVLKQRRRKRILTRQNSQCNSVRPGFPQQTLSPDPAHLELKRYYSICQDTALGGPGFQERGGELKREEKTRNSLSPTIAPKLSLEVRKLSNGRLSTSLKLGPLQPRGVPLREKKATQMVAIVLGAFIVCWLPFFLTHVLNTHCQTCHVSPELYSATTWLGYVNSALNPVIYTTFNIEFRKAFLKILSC
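Cells at 1500/well, incubated overnight, then treated with pinned compounds (dopamine as control) for 90 min at 37 degrees C. DiscoveRx reagent added for 30 - 60 minutes at room temperature; luminescence read.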
DT40 TDP1 CPT: qHTS for Inhibitors of human tyrosyl-DNA phosphodiesterase 1 (TDP1): qHTS in cells in presence of CPT. Potency, µM (titrated, usually from 46.2 µM), inactives show at the top dose activity change, negative = growth inhibition, usual class: inhibitors. chicken DT40 Tdp1-/-;hTDP1 cells + 20 nM CPT, ATP luminescence, 48 h. actives 12% (n = 420,000); note: potency is the fitted concentration of half-maximal effect; % is set by controls: 0 for no effect and ±100 for the full control effect; nearly all actives have a fitted effect of over 55% in size
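Chicken DT40 Tdp1-/- cells stably complemented with human TDP1 were seeded at 400 cells/well in medium containing 20 nM camptothecin, exposed to pin-transferred compounds, and grown at 37 °C for at least 48 hr. Viability was read as ATP luminescence.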
ClpP mod: qHTS Assay for Activators of ClpP; purified B. subtilis ClpP, FRET peptide cleavage, 20 min; Potency, µM (titrated, usually from 57.5 µM), for inactives: at the top dose activity change, negative = active; ATP-dependent Clp protease proteolytic subunit (Bacillus subtilis (strain 168)), P80244; actives 1.9% (n = 340,000); active = well fitted falling curve with a large enough effect; inconclusive = small, poorly fitted or top-dose-only effect; inactive = no such curve, though single readings can be large or run the other way; note: potency is the fitted concentration of half-maximal effect; the source files actives as falling curves though it sought activators and does not explain the sign; nearly all actives have a fitted effect of over 65% in size
Target sequence (P80244 whole entry, looked up): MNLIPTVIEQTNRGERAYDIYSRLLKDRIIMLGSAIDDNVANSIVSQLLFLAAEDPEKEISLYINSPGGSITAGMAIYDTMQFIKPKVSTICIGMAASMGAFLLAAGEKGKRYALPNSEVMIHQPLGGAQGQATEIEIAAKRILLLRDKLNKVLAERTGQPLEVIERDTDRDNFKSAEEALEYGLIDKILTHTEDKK
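Purified B. subtilis ClpP, 10 microg/mL final in Tris/HCl pH8 with KCl, BSA, glycerol and Tween-20, cleaved an Abz/nitrotyrosine-quenched decapeptide. Fluorescence (ex 320, em 430) was read at 0 and 20 min at room temperature. Delta was normalized to 5.8 microM ADEP and DMSO/no-enzyme controls.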
D3 antag: qHTS of D3 Dopamine Receptor Antagonist: qHTS; D(3) dopamine receptor (Homo sapiens), P35462; D3R cells, DiscoveRx beta-arrestin luminescence, antagonist mode; active compounds read low; max response, negative = inhibition, %; actives 2.5% (n = 360,000); in the data active = max response below about -50%; inconclusive = no clear call, values can overlap the other calls; note: % is set by controls: 0 for no effect and ±100 for the full control effect
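Cells plated overnight at 1500 cells/well, then exposed to library compounds with dopamine controls for 90 minutes at 37 degrees C. DiscoveRx reagent added for 30–60 minutes at room temperature; luminescence read, quantitative HTS format.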
IL1B secr inh: qHTS for Inhibitors of Inflammasome Signaling: IL-1-beta AlphaLISA Primary Screen; actives 4.7% (n = 360,000); AID 743279, 2014; activity change, % at 57.5 µM; THP-1 LPS/ATP IL-1B secretion, AlphaLISA, 16 h; active compounds read low; in the data active = activity change below about -50%; inconclusive = mostly about -30% to -49%; note: % is set by controls: 0 for no effect and ±100 for the full control effect
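THP-1 cells pretreated 1 hr with compounds (up to 57.5 uM final), then stimulated with LPS (250 ng/mL final) plus ATP (1.25 mM final); secreted IL-1B measured by AlphaLISA after 16 hr, decreased signal indicating inhibition.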
An asterisk follows results filed as active; u = inconclusive; x = not tested or not shown; ! = not active in a repeat; [ ] = dose if it differs, or a comment. Unless noted, calls come from the whole dose curve; as a rule, active = well fitted inhibition curve with a large enough effect; inconclusive = small, poorly fitted or top-dose-only effect; inactive = flat fitted curve, though single readings scatter.

SMILES	TDP1 cell noCPT	D3 ag	DT40 TDP1 CPT	ClpP mod	D3 antag	IL1B secr inh
COC(=O)c1cn(CC(C)n2c(=O)c3ccccc3n2Cc2cc(C(C)C)no2)nn1 (configuration not stated)	19%	6	11%	4%	18	18
Cc1ccc(C(=O)N(Cc2cc3ccc(F)cc3nc2N2CCC(O)CC2)CC2CCCO2)cc1 (configuration not stated)	-5%	x	2%[9.04 µM]	x	x	x
COc1cccc(N2CCN(C(C)C(=O)NC34CC5CC(CC(C5)C3)C4)CC2)c1 (configuration not stated)	16µM*	-22	u	x	-53*	-15
C[C@H]1CN([C@@H](C)CO)C(=O)c2cccc(NS(=O)(=O)c3ccc(F)cc3)c2O[C@H]1CN(C)S(=O)(=O)c1cn(C)cn1	-1%	1	3%	1%	0	18
COCC(C)n1c(SCc2nc(N)nc(Nc3ccccc3C)n2)nc2ccccc2c1=O (configuration not stated)	u	6	16µM*	2%	0	u
CC(=O)c1c(N)[nH]c(-c2ccccc2)nc1=S	6.5µM*	-7	6.5µM*	1%	-21	13
C=CCn1c(SCC(=O)Nc2ccc(Cl)cn2)nnc1C1CC1	19%	-1	29%	0%	-8	40
COc1ccc(OC)c(CNC(=O)C2CCN(S(=O)(=O)c3cn(C)cn3)CC2)c1	2%	-2	-11%	2%	x	x
O=C1C=Cc2cccc3ccc(O)c1c23	15µM*	-16	23µM*	x	u	u
Cc1ccc(Cc2c(C3CCCCC3)nc3ccc(Cl)cn23)cc1	u	2	u	-17%	21	24
Cc1ccc(CC(=O)Nc2ccc3c(c2)N(C)C(=O)c2ccccc2S3)cc1	u	-2	u	0%	x	x
CC(C)n1c(SCc2ccccc2F)nc2c1c(=O)n(C)c(=O)n2C	26µM*	1	21µM*	1%	-4	46
Cc1nc2scc(-c3ccc(Cl)cc3)c2c(=O)n1N	u	4	-28%	x	21	0
COC(=O)c1cnn(-c2ccc(F)cc2F)c1/C=N/NC(=S)NC(C)(C)C	u	-16	u	-4%	-20	34
COc1cc2c(cc1OC)C(c1ccc(N(C)C)cc1)CC(=O)N2 (configuration not stated)	5%	6	2%	10µM*	3	16
COc1ccc2c(c1)c(C(C)=O)c(C)n2-c1ccc(C(C)=O)cc1	u	-7	-21%	x	-18	1
CCOc1ccccc1NC(=O)CSc1nnc(CCC(=O)Nc2ccccc2F)n1C	-6%	1	-1%	-1%	7	-9
C[C@H]1CN([C@@H](C)CO)S(=O)(=O)c2ccc(Br)cc2O[C@@H]1CN(C)C(=O)CCN1CCCCC1	6%	-6	-13%	1%	10	-8
CCCn1nc2cc(C(=O)NCCc3cccs3)ccc2c1OCC	18µM*	-8	-16%	5%	8	-7
COc1ccc(CCNC(=O)c2c(C)oc3ncn(CC(C)C)c(=O)c23)c(OC)c1	16µM*	2	16µM*	0%	x	x
Cc1ccnc(NC(=O)c2cc3ccccc3o2)c1	-6%	-21	-14%	-2%	-28	u
N#Cc1cccc(NC(=O)c2cc(C3CCCCN3C(=O)c3ccccn3)on2)c1 (configuration not stated)	u	-4	23µM*	-1%	10	27
Cc1ccc(S(=O)(=O)NCC(=O)Nc2ccc(C(F)(F)F)cc2)cc1	u	35*	u	0%	18	8
CN(C)S(=O)(=O)c1cccc(NC(=S)N/N=C/c2cc(Br)ccc2O)c1	3.7µM*	6	2.6µM*	x	u	-73*
CCN(C(=O)c1cc2c(=O)oc3ccccc3c2s1)c1cccc(C(F)(F)F)c1	-5%	0	-5%	-14%	x	x
SMILES	TDP1 cell noCPT	D3 ag	DT40 TDP1 CPT	ClpP mod	D3 antag	IL1B secr inh
CCN(Cc1ccccc1)C(=O)COC(=O)c1cc(Cl)nc(Cl)c1	-14%	-12	-7%	-3%	-21	19
CNC(=S)N/N=C(\C)c1ccc(C)c(C)c1	3.3µM*	3	2.6µM*	-3%	0	-7
O=C(NC1(Cc2ccccc2)CCN(Cc2ccc(-c3ccccc3)cc2)C1=O)c1ccccc1 (configuration not stated)	23µM*	6	21µM*	-3%	43	-10
Cc1nnc(N/N=C/c2ccco2)n1N	5%	1	-6%	x	3	16
O=C(OCC12CC3CC(CC(C3)C1)C2)c1ccc(NCc2cc(O)ccc2O)cc1	0.73µM*	0	1.5µM*	-3%	28	-52*
O=C(NCCCc1ccccc1)c1cccc(S(=O)(=O)N2CCOCC2)c1	-20%	-2	0%	1%	-10	17
CC(C)Oc1ccc(CNC(=O)C2CCN(C(=O)N3CC(C)Oc4ccccc43)CC2)cc1 (configuration not stated)	u	3	u	-2%	x	x
Cc1ccccc1Nc1cc(=O)oc2ccccc12	21µM*	2	12µM*	1%	15	-13
Cc1ncc(NS(=O)(=O)c2ccc(N)cc2)nc1C	-17%	1	0%	0%	22	4
CCN(CC)N=Nc1[nH]nc2nc(C)cc(C)c12	u	0	u	-1%	21	0
CN1CCN(c2ncncc2-c2cccnc2)CC1	-1%	x	u	x	x	x
CCn1cc2nc(SCc3cccc(Cl)c3)n(Cc3ccc(C)cc3)c(=O)c2n1	23µM*	0	21µM*	1%	x	x
